# Results as given in the supplement of paper PMC6555819.
# Legend:
# Assay in all cases: PBM binding z-score (relative to random genomic background probes); higher = stronger binding; sequences stand for … in GC…GCGATTGACAGCGTAGAATGAAGG
# [1] = system: PPARg:RXRa DBDmut IVT, anti-RXR (DBD mutation: RXRa K156A/R161A, NR concentration 270 nM, RXRa partner concentration 90 nM)
# Outline: (§1)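 The probes on custom Agilent 4×180K protein-binding microarrays were double-stranded, with 34-nt variable regions bearing direct-repeat seeds, single-nucleotide variants, half-site ablations and random human genomic background sequences. Incubation lasted 1 h with ligand-free nuclear receptor dimers in PBS pH 7.4, 2% milk, 0.02% Triton X-100, 1 mM DTT, 0.2 mg/mL BSA and 0.4 mg/ml salmon testes DNA. Antibodies against each partner (one per run) detected bound dimers, and fluorescence scans were regression-normalized. Binding z-scores take the random background probes as reference.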
# [2] = system: PPARg:RXRa IVT, anti-PPARg (NR concentration 270 nM, RXRa partner concentration 90 nM)
# Outline: as §1
# [3] = system: PPARg DBDmut:RXRa IVT, anti-PPARg (DBD mutation: PPARg1 K132A/R137A, NR concentration 270 nM, RXRa partner concentration 90 nM)
# Outline: as §1
# [4] = system: PPARg DBDmut IVT, anti-PPARg (DBD mutation: PPARg1 K132A/R137A, NR concentration 270 nM)
# Outline: as §1
# [5] = system: PPARg homodimer (NR concentration 180 nM)
# Outline: as §1
# [6] = system: PXR:RXRa (NR concentration 270 nM, RXRa partner concentration 90 nM)
# Outline: as §1
# [7] = system: PXR homodimer (NR concentration 270 nM)
# Outline: as §1
# [8] = system: RARa:RXR (NR concentration 270 nM, RXRa partner concentration 90 nM)
# Outline: as §1
# [9] = system: RARa homodimer (NR concentration 270 nM)
# Outline: as §1
# [10] = system: RARb:RXRa (NR concentration 270 nM, RXRa partner concentration 90 nM)
# Outline: as §1
# [11] = system: RARb homodimer (NR concentration 270 nM)
# Outline: as §1
# [12] = system: RARg:RXRa (NR concentration 270 nM, RXRa partner concentration 90 nM)
# Outline: as §1
# [13] = system: RARg homodimer (NR concentration 270 nM)
# Outline: as §1
# [14] = system: RXRa DBDmut IVT, anti-RXR (DBD mutation: RXRa K156A/R161A, NR concentration 90 nM)
# Outline: as §1
# [15] = system: RXRa homodimer (NR concentration 180 nM)
# Outline: as §1
# [16] = system: THRa:RXRa (NR concentration 90 nM, RXRa partner concentration 90 nM)
# Outline: as §1
# [17] = system: THRa homodimer (NR concentration 90 nM)
# Outline: as §1
# [18] = system: VDR homodimer (NR concentration 270 nM)
# Outline: as §1
Sequence,PBM binding z-score [1],PBM binding z-score [2],PBM binding z-score [3],PBM binding z-score [4],PBM binding z-score [5],PBM binding z-score [6],PBM binding z-score [7],PBM binding z-score [8],PBM binding z-score [9],PBM binding z-score [10],PBM binding z-score [11],PBM binding z-score [12],PBM binding z-score [13],PBM binding z-score [14],PBM binding z-score [15],PBM binding z-score [16],PBM binding z-score [17],PBM binding z-score [18]
TAGCCTAGGTCATTGGGCCAGGATAGTACGCATC,2.04,3.75,0.235,0.25,0.798,1.05,-0.39,1.99,-0.0581,3.49,2.8,3.79,4.56,1.25,2.67,2.74,0.55,0.858
CGTCCAAGGTCAAGGTCAGTGTAAGAGACTCGAA,3.46,4.48,2.06,0.0248,3.45,5.09,1.07,5.28,2.14,5.47,4.82,6.56,7.36,3.69,6.28,4.39,3.57,3.32
ACTAATAGTTGACTTAGGGCAACCGATACGACGC,0.0501,0.335,0.861,0.863,0.622,0.0101,0.295,0.399,0.56,1.01,0.958,0.412,0.996,0.674,0.408,1.6,0.383,0.15
TCTTGTAGATCAATAGAGGTGAAGAAAGTGCGCT,2.33,1.64,0.582,1.07,-0.35,1.52,-0.318,1.28,0.328,0.777,0.962,0.365,0.434,0.561,0.577,2.59,-0.132,-0.534
TCACCAAGGTGAGCTGAGGTCGTTGATCCAACTC,1.73,1.53,-0.807,-0.69,0.0757,5.13,-0.0817,2.65,-0.943,1.61,1.5,1,0.829,0.546,1.28,4.7,1.49,1.64
CCGACTGGGGCAAGGTTACCAAAACGCACAGCCA,3.12,3.53,-0.395,-0.973,0.0774,0.341,-0.627,1.09,-0.287,1.73,1.38,1.04,1.18,-0.429,1.23,1.29,0.178,-0.217
CCGACTGGGGCAGAAACGTTACCATACCATCCGG,1.22,0.558,-0.521,-0.904,-0.18,-0.851,-0.758,-0.735,0.0145,-0.053,-0.276,-0.119,-0.0645,-0.654,-0.341,-0.691,-0.735,-0.552
CCTGCTAGGTCGATGGTCAGCTAAAGCAGCTCGC,0.713,0.603,-1.63,-0.626,-0.348,-0.314,-0.494,-0.143,-0.87,1.03,0.8,0.222,0.416,0.224,-0.11,0.103,-0.265,-0.719
CCGACTGGGGCATAAGGTTACCATCAGCCAGCCC,2.93,3.1,-0.916,-1.26,0.425,0.317,-0.375,1.06,-0.135,1.37,1.72,1.41,1,-0.242,1.03,1.98,1.33,-0.0619
TGAATGAGGTTATAAGATCTGGGAACGTTGCAAA,1.24,1.57,0.727,-0.0307,0.305,0.714,-0.0184,1.12,0.0804,1.07,0.515,1.04,0.631,0.607,1.61,1.67,0.199,0.194
CCTACTGGGCCATTCCGAGGTCATTGATCATATG,4.18,4.34,0.312,-0.485,1.24,4.4,4.22,3.88,0.0189,2.63,3.36,3.43,2.28,1.08,2.86,3.68,3.62,4.08
CGAACGTGGGCATGAGTTGATAGCAAATGCCGAT,-0.469,-0.859,-1.14,-1.08,-1.28,-0.855,-0.719,-1.12,-0.791,-0.401,-0.844,-0.563,-0.218,0.0414,-0.376,-0.695,-1.12,-0.195
ACTAGCAGGCCGAGGGTCACTCAAGATTAGTCCG,-0.156,1.16,-0.888,-0.885,0.902,1.71,-0.0802,2.32,-0.0933,2.43,2.43,2.41,2.14,0.267,2.49,1.91,-0.126,0.527
ATCTCAAGGTAACCAAGTTCAGTGAATGCCGAAC,0.508,1.32,0.386,0.953,0.654,2.82,3,1.14,0.198,1.62,1.51,1.21,1.06,1.01,0.816,2.24,1.06,3.2
CCGACTGCGGCAAGGTTACCATAACGCACAGCCA,-0.209,-0.134,-0.21,-0.256,0.4,0.562,0.00644,0.946,0.0538,0.845,1,0.707,0.42,0.215,1.07,1.4,0.537,0.321
